High-throughput results from PubChem.
Sampled rows, rich in hits. Any-hit rate of the full collection: about 3.1%.
IDH1 R132H inh = human IDH1 R132H inhibition; O75874; Potency, µM (doses to about 76.6 µM), most hits filed as inhibitors; AID 602179; 390,000 tested, 0.093% active; IDH1-R132H enzyme, NADPH consumption, diaphorase/resazurin fluorescence; note: nearly all actives have a fitted effect of over 65% in size
Target sequence (O75874 whole entry R132H, stated change not applied): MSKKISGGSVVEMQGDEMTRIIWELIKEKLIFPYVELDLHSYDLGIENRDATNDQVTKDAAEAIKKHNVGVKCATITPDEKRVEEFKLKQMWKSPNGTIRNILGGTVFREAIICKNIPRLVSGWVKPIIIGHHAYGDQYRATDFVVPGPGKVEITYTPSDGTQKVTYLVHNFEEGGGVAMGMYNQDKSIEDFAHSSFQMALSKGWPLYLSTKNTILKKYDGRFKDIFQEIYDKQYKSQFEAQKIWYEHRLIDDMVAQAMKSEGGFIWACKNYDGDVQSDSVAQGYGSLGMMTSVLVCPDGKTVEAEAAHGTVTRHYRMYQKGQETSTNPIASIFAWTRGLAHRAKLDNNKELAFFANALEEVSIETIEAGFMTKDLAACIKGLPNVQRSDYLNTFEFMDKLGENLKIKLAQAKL
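IDH1-R132H (0.5 ug/mL) preincubated 30 min with compound, then NADPH (0.016 mM) and alpha-KG (2 mM) added; 80 min at RT, pH 7.5. Remaining NADPH coupled via diaphorase/resazurin to fluorescence (540/590 nm); concentration-response curves normalized to no-enzyme control.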
A549 tox = A549 cytotoxicity, counter-screen for Nrf2 inhibitors. A549 ARE-Fluc cells, CellTiter-Fluor viability, 18-24 h. Potency, µM (top dose mostly 46 µM), most hits filed as inhibitors. 390,000 tested, 0.16% active
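A549 ARE-Fluc cells in 5% FBS OPTI-MEM, 5000 cells/well, rested 2 h then exposed to compounds in concentration-response for 18-24 h at 37 °C. Viability by CellTiter-Fluor fluorescence (Ex 405/Em 525) after 30 min; luciferase luminescence (BugLite, 15 min, RT) read afterwards.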
Mito fusion yeast = blocks mitochondrial division or promotes mitochondrial fusion; S. cerevisiae fusion-defective mutant growth rescue, CellTiterGlo 48 h; Potency, µM (titrated, usually from 46.1 µM), hits mostly activators; 320,000 tested, 0.23% active; note: nearly all actives have a fitted effect of over 45% in size
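Growth-rescue viability read-out: after 48 h at the non-permissive 37C in glycerol/ethanol YPEG, yeast mitochondrial fusion mutants are measured by CellTiterGlo luminescence; compounds (23 nl pinned per well) restoring growth score as division inhibitors or fusion activators.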
TrxR1 substrate = is turned over as a substrate by rat TrxR1; Potency, µM (top dose mostly 114 µM); purified TrxR1 substrate turnover, NADPH consumption readout; AID 588456; 390,000 tested, 0.01% active; note: nearly all actives have a fitted effect of over 50% in size
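Rat TrxR1, dispensed at 90 nM, was prereduced with 400 uM NADPH (final) for 5 min at ~22 deg C, then incubated with compound 15 min before 400 uM selenite. A first-read NADPH fluorescence drop versus no-compound background flagged substrates.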
Nrf2 block = blocks Nrf2 signaling; A549 ARE-Fluc reporter, luciferase luminescence, 18-24 h; Potency, µM (titrated, usually from 46 µM), actives largely listed as inhibitors; AID 504444; 360,000 tested, 2.1% active; note: nearly all actives have a fitted effect of over 60% in size
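Nrf2 function is reported as luminescence of an ARE-controlled luciferase in A549 cells. Compounds were tested at several concentrations, and a CellTiter-Fluor read on the same wells flagged cytotoxicity.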
TrxR1 inh = rat TrxR1 inhibition; O89049; recombinant rTrxR1, NADPH fluorescence consumption, selenite substrate; Potency, µM (series often up to 114 µM), actives largely listed as inhibitors; 390,000 tested, 1% active; note: nearly all actives have a fitted effect of over 65% in size
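Rat TrxR1 (90 nM in the dispensed reagent) was pre-reduced with 400 uM NADPH for 5 min at room temperature, then incubated with compound for 15 min. After 400 uM selenite was added, NADPH fluorescence (Ex 340/Em 450 nm) was followed for 8 min.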
Of the large screens only hits and unclear results are named; the others gave an inactive call. Calls come from the whole dose curve; as a rule, active = well fitted curve in the direction sought with a large enough effect; inconclusive = small, poorly fitted or top-dose-only effect, or another doubt; inactive = no such curve, though single readings can be large; an effect the other way counts as inactive or inconclusive.

COc1ccc(Cl)cc1NC(=O)c1cc2ccc3ccc(C)[nH]c3c2n1	Nrf2 block inconclusive (no result: Mito fusion yeast)
Cn1nnnc1SCCCNCc1cc(Cl)ccc1OCc1ccc(F)cc1	A549 tox inconclusive (no result: Mito fusion yeast)
N#Cc1c(-c2ccco2)nc(SCC(=O)Nc2cccc(Cl)c2)[nH]c1=O	TrxR1 inh 14µM
CCOC(=O)c1c(C)oc2c1c(C=NCCC(=O)O)c(O)c1ccccc12	A549 tox inconclusive, Nrf2 block 21µM
CCOc1cc(N2CCOCC2)c(OCC)cc1NC(=O)c1cc(-c2ccco2)nc2ccccc12	A549 tox inconclusive, Nrf2 block 15µM
Cc1ccc(N2C(=O)[C@@H]3[C@H](C2=O)C2c4ccccc4C=CN2[C@@H]3C(=O)c2ccco2)c(C)c1 (some centres undefined)	TrxR1 inh 14µM
Cc1c(P(=S)(c2ccccc2)c2ccccc2)c2ccccc2n1C(=O)Cc1ccccc1	none (no result: IDH1 R132H inh, Mito fusion yeast, TrxR1 substrate, TrxR1 inh)
Cc1ccc(-n2nc3c(=O)n(CCCC(=O)NC(C)c4ccccc4)nc(C)c3c2C)cc1 (centres undefined)	none (no result: Mito fusion yeast)
O=C(N/N=C/c1ccc(OC(=O)c2ccccc2Cl)cc1)c1cc(O)cc(O)c1	Nrf2 block 6.5µM
NC(=O)c1cc(Cc2ccccc2)sc1NC(=O)c1ccco1	Mito fusion yeast 16µM (no result: Nrf2 block)
CC(Sc1ccsc1[N+](=O)[O-])C(=O)NCc1ccco1 (centres undefined)	TrxR1 inh 20µM
N#Cc1ccc(OCC(=O)N2CCN(S(=O)(=O)c3ccc(Cl)s3)CC2)cc1	Nrf2 block 23.1µM
COc1ccccc1NC(=O)CSc1nc2ccccc2c(=O)n1CCC(=O)NC1CCCCC1	none (no result: Mito fusion yeast, Nrf2 block)
O=C(NCc1cccnc1)[C@@H]1CC=C[C@@H]2CCN(C3CCCCC3)C(=O)[C@@H]21	none (no result: IDH1 R132H inh, A549 tox, Mito fusion yeast, Nrf2 block)
O=C(/C=C/c1ccc([N+](=O)[O-])cc1)c1cccnc1	TrxR1 inh 31.6µM
Cc1cc(C)c2c(=O)cc(C(=O)Nc3ccc(S(=O)(=O)Nc4onc(C)c4C)cc3)oc2c1	none (no result: Mito fusion yeast)
Cc1ccccc1C(=O)OCc1cc(=O)n2nc(-c3cccs3)sc2n1	none (no result: Mito fusion yeast)
COc1ccc(C(=O)NCCn2cc(SCc3cccc(F)c3)c3ccccc32)cc1OC	Nrf2 block 23µM (no result: Mito fusion yeast)
COc1cccc2nccc(/C=C/c3ccc(N(C)C)cc3)c12	none (no result: IDH1 R132H inh, A549 tox, Mito fusion yeast, Nrf2 block)
O=C(NP(=O)(N1CCOCC1)N1CCOCC1)C1=C(N2CCOCC2)/C(=C\c2ccccc2)CC1	TrxR1 inh 14µM
Cc1nn(Cc2ccc(Cl)c(Cl)c2)c(C)c1NC(=O)c1cc(CC(C)C)on1	A549 tox inconclusive, Nrf2 block 8.2µM
CN1N/C(=C\c2ccccc2)N=C2C(=O)N(C)C(=O)N=C21	A549 tox 5.8µM, TrxR1 substrate 10µM, Nrf2 block inconclusive, TrxR1 inh 14µM (no result: IDH1 R132H inh, Mito fusion yeast)
O=C(NCCSc1ccccn1)c1ccc(Cl)cc1	Nrf2 block inconclusive
Cc1cc(C)c(S(=O)(=O)Nc2cccc3nsnc23)c(C)c1	Mito fusion yeast inconclusive
COc1cc2c(cc1OC)-c1cc(NC3CCCC3)nc(=O)n1CC2	none
O=C(/C=C/c1cccc(Cl)c1)c1ccc([N+](=O)[O-])o1	IDH1 R132H inh inconclusive, A549 tox inconclusive, Nrf2 block inconclusive, TrxR1 inh 1.58µM
Cc1nc2cc(-c3cccc(F)c3)nn2c(C)c1CCC(=O)NC(C)c1ccccc1 (centres undefined)	Nrf2 block 3.66µM (no result: Mito fusion yeast)
C[C@H](NC(=O)OC(C)(C)C)C(=O)c1ccco1	none (no result: IDH1 R132H inh, A549 tox, Mito fusion yeast, Nrf2 block)
C[n+]1ccc(/C=C/c2ccc(C=S)cc2)c2ccccc21	none (no result: IDH1 R132H inh, A549 tox, Mito fusion yeast, Nrf2 block)
O=C(CSc1nc2ccccc2c(=O)n1-c1ccccc1)N1CCc2ccccc2C1	Nrf2 block inconclusive
COc1cc2c(cc1OC)-c1cc(=Nc3c(C)cc(C)cc3C)n(C)c(=O)n1CC2	Mito fusion yeast 18.4µM, Nrf2 block inconclusive (no result: IDH1 R132H inh)
COc1cccc(C2c3c(ncn(-c4ccccc4C)c3=N)Oc3ccc4ccccc4c32)c1 (centres undefined)	none (no result: IDH1 R132H inh, Mito fusion yeast, TrxR1 substrate, TrxR1 inh)
Cc1onc(-c2ccccc2)c1C(=O)OCC(=O)Nc1ccc(Cl)cc1	A549 tox inconclusive, Mito fusion yeast inconclusive, Nrf2 block 23µM
CS(=O)(=O)Nc1ccc(C2=NN(C(=O)C3CCCCC3)C(c3cccs3)C2)cc1 (centres undefined)	Nrf2 block 23.1µM, TrxR1 inh inconclusive
